USP1-UAF1 inh: Inhibitors of USP1/UAF1: Primary Screen. Ubiquitin carboxyl-terminal hydrolase 1 (Homo sapiens), O94782. recombinant USP1/UAF1, Ub-Rhodamine cleavage fluorescence. Potency, µM (titrated, usually from 57.1 µM), without a hit: at the top dose activity change, negative = inhibition, usual class: inhibitors. 0.23% of 390,000 active; active = well fitted inhibition curve with a large enough effect; inconclusive = small, poorly fitted or top-dose-only effect; inactive = no such curve, though single readings can be large or run the other way; also: potency is read from the fitted curve at half-maximal effect; nearly all actives have a fitted effect of over 60% in size
Target sequence (O94782 whole entry, looked up): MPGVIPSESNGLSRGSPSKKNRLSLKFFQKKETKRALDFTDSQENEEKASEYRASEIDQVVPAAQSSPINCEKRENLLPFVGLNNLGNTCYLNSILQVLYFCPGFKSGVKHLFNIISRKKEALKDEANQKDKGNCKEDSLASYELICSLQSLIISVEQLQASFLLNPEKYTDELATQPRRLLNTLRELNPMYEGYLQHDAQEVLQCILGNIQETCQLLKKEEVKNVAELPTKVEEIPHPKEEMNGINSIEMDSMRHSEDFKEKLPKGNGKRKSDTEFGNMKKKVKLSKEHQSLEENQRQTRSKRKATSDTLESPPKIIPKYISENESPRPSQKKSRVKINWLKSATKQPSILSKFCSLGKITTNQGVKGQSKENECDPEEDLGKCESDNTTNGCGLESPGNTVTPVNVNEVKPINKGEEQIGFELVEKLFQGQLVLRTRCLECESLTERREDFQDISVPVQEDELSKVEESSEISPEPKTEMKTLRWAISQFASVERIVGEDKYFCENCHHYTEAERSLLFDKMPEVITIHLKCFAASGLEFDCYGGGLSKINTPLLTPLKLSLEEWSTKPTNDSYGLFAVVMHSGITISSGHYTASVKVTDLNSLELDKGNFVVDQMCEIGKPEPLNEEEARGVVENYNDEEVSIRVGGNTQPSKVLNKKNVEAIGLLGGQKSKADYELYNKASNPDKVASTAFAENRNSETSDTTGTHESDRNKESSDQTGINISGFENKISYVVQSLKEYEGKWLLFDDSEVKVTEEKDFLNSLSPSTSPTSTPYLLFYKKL
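USP1/UAF1 complex at 1 nM was preincubated with compound for 15 min at room temperature, then Ub-Rho substrate (150nM final) was added. Fluorescence (480/540 nm) was read kinetically, 6 reads every 60 seconds.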
FBPA coupling cs: qHTS Assay for Inhibitors of Fructose-1,6-bisphosphate Aldolase from Giardia Lamblia: Coupling assay counterscreen | coupling enzyme system counterscreen, AmpLite Red fluorescence | activity change, negative = inhibition, % at 58.2 µM, hits read low | 0.67% of 290,000 active | AID 2472, 2010; in the data active = activity change below about -30%
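Activity here indicates interference with the coupling reaction, not aldolase inhibition. Compounds at 57.5 uM final met coupling enzymes for 10 min at RT; substrate and AmpLite Red detection followed, with a 525/598 nm fluorescence read after 20 min.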
KCNH2 3.1 block: qHTS for Inhibitors of KCHN2 3.1: Mutant qHTS | U2OS KCNH2 3.1, thallium flux FluxOr; hits give low values | activity change, % (tested at about 1.8 µM) | 0.95% of 340,000 active | AID 720553, 2013;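 active = maximum activity change below -70%; inconclusive = maximum activity change from -70% to -50%; inactive = maximum activity change above -50%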;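 also: thallium influx rate constant from kinetic fluorescence after stimulation buffer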
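Channel expression came from 3.1 mutant virus (1.77 x 10^8 /mL) applied to suspended U2OS cells for 4 h. Flux was tracked with FluxOr dye plus Red40 quencher, and kinetic rate constants normalized to controls.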
KCNH2 WT inh: qHTS for Inhibitors of KCHN2 3.1: Wildtype qHTS; 0.37% of 340,000 active; activity change, % at 1.84 µM; U2OS, BacMam KCNH2, thallium flux FluxOr; hits give low values;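 active = maximum activity change below -70%; inconclusive = maximum activity change between -70% and -50%; inactive = maximum activity change above -50%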
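U2OS cells transduced with wild-type KCNH2 virus are loaded with FluxOr dye for 45 min, and thallium flux is measured in kinetic reads before and after stimulation buffer. Rate constants are normalized to DMSO controls.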
Giardia killer: Small Molecules that selectively kill Giardia lamblia: qHTS; AID 540267, 2011; Giardia lamblia trophozoite viability; 0.15% of 340,000 active; activity change, % at 7.66 µM, hits read low; in the data active = activity change below about -80%; inconclusive = between about -30% and that limit;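 also: parasites exposed to compound for two days anaerobically before the ATP read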
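Killing of trophozoites was scored by loss of ATP luminescence after a 48 hrs anaerobic exposure to compounds at 37 deg C, using 100 cells per well.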
Active calls of the source: *; ? = inconclusive; / = not tested or not shown. The list is not random: actives were taken first. Their share in the collection is about 1.7%. % is scaled to controls: 0 for no effect and ±100 for the full control effect.

SMILES	USP1-UAF1 inh	FBPA coupling cs	KCNH2 3.1 block	KCNH2 WT inh	Giardia killer
c1ccc(-c2[nH]ncc2-c2ccnc3ccccc23)nc1	/	-7	/	/	/
COc1cccc(N=Cc2ccc(O)cc2O)c1	-4%	-8	21	-21	-5
COc1ccc(NC(=O)c2cc3cc(C)ccc3[nH]2)cc1	-1%	/	/	/	/
O[C@@H]1CN(CC2CCCCC2)[C@@H](c2ccc(Cl)cc2)C[C@H]1n1cc(C2CC2)nn1	-15%	/	-3	-11	/
O.O.[Mn].[Mn].[Mn].[OH-].[OH-]	/	1	/	/	/
CC1(C)CC(=O)C2=C(C1)N(c1ccccc1)C(=O)C(C(=O)OCc1ccccc1)C2 (configuration not stated)	-20%	/	2	-3	5
c1ccc2[nH]c3cc4ncnc4cc3nc2c1	?	-43*	-3	-3	-17
Cc1cc(NC(=O)C2CCN(S(=O)(=O)c3ccc4[nH]c(=O)oc4c3)CC2)ccc1Br	-5%	/	/	/	/
Cc1cc(O)c2c(C)c(CC(=O)NCc3ccccc3Cl)c(=O)oc2c1	-17%	/	/	/	/
CC(C)CC(=NNC(=O)c1ccncc1)c1cc(Cl)ccc1O	28µM*	/	-12	-15	10
CC(=O)Nc1ccc(S(=O)(=O)N2CCc3ccccc3C2)cc1	-9%	3	16	-4	-7
COc1cccc(NC(=O)CN2C(=O)COc3ccc(S(=O)(=O)N4CCCCCC4)cc32)c1	-16%	4	-111*	-2	-1
CC(C)/C=C1\CC/C(=C\c2ccc(N(C)C)cc2)C1=O	-13%	-1	-79*	-34	-4
O=C(O)c1cccc(NS(=O)(=O)c2ccc(-c3ccc(S(=O)(=O)Nc4cccc(C(=O)O)c4)cc3)cc2)c1	-4%	16	-8	-8	3
Cc1ccc(C)c(Nc2nnc(-n3nc(C)cc3C)c3ccccc23)c1	-14%	/	/	/	/
Cc1ncoc1C(=O)Nc1ncc([N+](=O)[O-])s1	?	1	-2	6	-87*
COc1ccc(CNC(=O)c2ccc(N3CCCC3)c(NC(=O)NCc3ccc(C)cc3)c2)cc1	-26%	/	/	/	/
O=C(Nc1nnc(N2CCCCCC2)s1)Nc1ccccc1C(F)(F)F	-14%	/	/	/	/
Cc1cc(C)c(S(=O)(=O)/N=C2\C=C(Nc3ccc(C(=O)O)cc3)C(=O)c3ccccc32)c(C)c1	14µM*	-42*	-20	11	-5
O=C1C2CC=CCC2C(=O)N1c1nccs1 (configuration not stated)	-9%	/	-8	0	-9
CCN(CC)CCC(c1ccc(N(C)C)cc1)c1c(OC)cc(OC)c2c1OC(=O)CC2c1ccc(N(C)C)cc1 (configuration not stated)	/	0	/	/	27
COc1ccc2c(c1)CC(C(=O)NCCN1CCN(c3cccc(C)c3C)CC1)CO2 (configuration not stated)	-12%	/	/	/	/
COc1ccc(C(=O)c2ccc(OC)c(OC)c2)cc1OC	-17%	-1	-19	5	-3
O=c1oc2ccccc2c(Nc2cc3ccccc3cc2O)c1[N+](=O)[O-]	-27%	-56*	-10	-13	-9
CS(=O)(=O)N1CCN(C(=O)C2c3ccccc3Oc3ccccc32)CC1	4%	0	-185*	34	22
SMILES	USP1-UAF1 inh	FBPA coupling cs	KCNH2 3.1 block	KCNH2 WT inh	Giardia killer
Cc1ccc(-c2csc(-c3cc4c([nH]c3=O)CC(c3ccccc3)CC4=O)n2)cc1 (configuration not stated)	-6%	/	/	/	/
CCN(CC(=O)NCc1ccc(F)cc1)C(=O)/C=C/c1ccco1	-14%	-40*	-3	-2	0
CCOC(=O)c1cc(-c2ccccc2)nn1-c1ccccn1	-8%	-34*	4	-2	3
Cc1cccc2c1c1ccc3c(c1n2C)C(=O)C=CC3=O	-12%	-18	-13	-6	9
O=C(Oc1ccc(N(Cc2cccs2)C2=NS(=O)(=O)c3ccccc32)cc1)c1ccccc1	-6%	0	-30	16	5
O=C(N/N=C\c1c(O)ccc2ccccc12)c1cncc(Br)c1	32µM*	0	-22	-15	-14
O=c1c([N+](=O)[O-])cccn1Cc1cccc(Br)c1	-21%	0	-19	14	-85*
COc1ccc(CNC(=O)CSc2ncc3c(n2)-c2cc(Cl)ccc2N(Cc2ccccc2)S3(=O)=O)cc1OC	-8%	/	/	/	/
CCCCCc1cc(=O)oc2c(C(CCN3CCCCC3)c3ccc(OC)cc3)c(OC)cc(OC)c12 (configuration not stated)	?	-1	?	?	17
COc1ccc2c(c1)CCc1c(C(=O)Nc3c(C)nn(Cc4c(Cl)cccc4Cl)c3C)noc1-2	-1%	/	/	/	/
Nc1nc(Cl)cc(N2CCC(c3cc(-c4ccc(Cl)cc4)n[nH]3)CC2)n1	-12%	0	-74*	1	0
O=c1c([N+](=O)[O-])cccn1Cc1ccccc1Cl	-25%	1	-19	-4	?
COc1ccccc1/C=N/NC(=O)CSc1ccc2ccccc2n1	-24%	-33*	-16	-2	-18
CCOC(=O)/C(=C/C=C1\Sc2cc(OCC)c(OCC)cc2N1CC)C(C)=O	22µM*	-3	5	-16	-9
CCCC(C)C(=O)Nc1ccc2c(c1)OCCO2 (configuration not stated)	-13%	-1	5	0	2
CCCC[C@H]1CCCO[C@@](C(=O)NCCN2CCOCC2)(C(F)(F)F)C1	/	3	/	/	-2
N#Cc1nc(N2CCCCC2)nc(N2CCCCC2)n1	/	/	/	/	-27
COc1ccc(S(=O)(=O)N2CCN(CC(=O)Nc3cc(Cl)ccc3Cl)CC2)cc1	-9%	/	-85*	1	3
N#Cc1cc([N+](=O)[O-])ccc1Oc1cccc(/C=N/NC(=O)c2cccc(Cl)c2)c1	-5%	-36*	?	-77*	2
COc1cc(/C=C2\CC/C(=C\c3cc(OC)c(O)c(OC)c3)C2=O)cc(OC)c1O	-6%	-34*	-5	-2	-6
CN(C)c1ccc(/C=C2/C[N+](C)(C)C/C(=C/c3ccc(N(C)C)cc3)C2=O)cc1	?	/	/	45	-4
Cc1cccc(-n2ncc3c(NCc4cccnc4)ncnc32)c1	-22%	-1	-102*	-13	-30
O=C(Nc1cccc(C(F)(F)F)c1)c1ccc2nc(-c3ccco3)c(-c3ccco3)nc2c1	28µM*	-39*	6	-6	-2
Cc1ccc(C)c2[nH]c(=O)c(C(c3nnnn3Cc3ccco3)N3CCc4ccccc4C3)cc12 (configuration not stated)	-11%	-34*	-8	-12	-16
CCOC(=O)Cn1c(=O)c(-c2cc(Br)ccc2N)nc2ccccc21	?	-2	-40	-242*	-26
N/C(Cc1ccc([N+](=O)[O-])cc1)=N\OC(=O)c1ccccc1Br	-11%	4	7	11	-8
O=S(=O)(c1ccc(Cl)cc1)N1CCN(c2nc(-c3ccccc3)nc3ccccc23)CC1	/	/	/	/	6
CCOc1ccc(N2CSC3=C(C#N)C(c4ccco4)CC(=O)N3C2)cc1 (configuration not stated)	-3%	-29	-9	-1	2
